# Hit rate of the full screen: of about 65,000 compounds, about 3,600 (5.5%) were called active. The sample as a whole holds a higher share of actives than the screen did. Unmarked numbers belong to inactive results.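 The calls were made as follows: active = at 10 µM, mean starting fluorescence two-fold or more over control wells; inactive = the rest.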 Where a SMILES comes first, the peptide text is derived from it. The star is where a group is joined. Bz = O=C(c1ccccc1)*
# Experiment: intrinsic fluorescence of library compounds, ex339/em460 – biochemical, MLSMR library, data from DPM-DC assay, artefact control, profiling panel (AID 709);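 also: signal is the first read of a kinetic run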
# Details: compound autofluorescence, ex339/em460 nm, NADH buffer; at 10 µM; active compounds read high; 1 = no-compound wells, NADH background
row,Structure (SMILES),fluorescence fold increase
1,Cc1ccc2[nH]c3c(c2c1)CN(C(=O)CN1CCN(c2ccccc2)CC1)CC3,1.21
2,O=C(C1CCC(C(=O)N2CCCC2)CC1)N1CCCC1 (stereo unspecified),1.02
3,COc1cc(NS(=O)(=O)c2ccc(NC(C)=O)cc2)cc(OC)c1,1.13
4,O=C(NC(Cc1ccccc1)C(=O)N1CCCC1C(=O)O)c1ccccc1 (stereo not drawn) (Bz-Phe-Pro-OH; configuration not given here),0.84
5,Cc1cc(C)nc(SCc2nnc(SCC(=O)OC3CCCCC3)o2)n1,1.08
6,COc1ccc(Cl)cc1S(=O)(=O)N1CCN(CC(=O)C(C)(C)C)CC1,0.9
7,c1ccc(-c2[nH]ncc2-c2nc3ccccc3[nH]2)cc1,1.2
8,CCOc1cc(-c2nc3cc(C)ccn3c2NCC2CCCO2)ccc1O (stereo unspecified),3.63 (active)
9,N#C/C=C1\Sc2ccccc2C(=O)N1CC(=O)N1CCN(S(=O)(=O)c2ccccc2)CC1,1.1
10,COc1ccccc1NC1=NC(c2ccc(Cl)cc2)N=C(N)N1 (stereo unspecified),1.03
11,Cc1c(C(=O)OCC(=O)N(CCC#N)c2ccccc2)oc2c1ccc1ccccc12,2.16 (active)
12,CCOc1ccc2c(c1)cc(CN(C(=O)CC)C1CCCCC1)c1nnnn12,1.21
13,COc1ccc(-c2c3c(=O)n(C)c(=O)n(C)c3cn2-c2cccc(OC)c2)cc1,1.94
14,Cc1ccccc1CSc1nnc(-c2ccccn2)n1N,1.08
15,CCC(c1nnnn1Cc1ccco1)N(Cc1cc2cc(OC)ccc2[nH]c1=O)C1CCCCC1 (stereo unspecified),1.39
16,CC(Cc1cccs1)NC(=O)NC1CCCCC1 (stereo unspecified),1.06
17,Cc1cc(/C=N/n2cnnc2)c(C)n1-c1ccc2ncccc2c1,1.05
18,O=C1CC(c2cccc(Br)c2)C2=C(CCCC2=O)N1 (stereo unspecified),2.04 (active)
19,CCc1ccc2oc(-c3ccc(N)cc3)nc2c1,2.12 (active)
20,CCCCOc1ccc(-c2ncc(C(=O)OCC)c(N)n2)cc1,1.17
21,COc1ccc(-n2nc3c(c2NC(=O)Cc2cccc(C)c2)CS(=O)C3)cc1 (stereo unspecified),1.15
22,Cn1cccc1C1(C(F)(F)F)NCCNC1=O (stereo unspecified),1.11
23,CCn1c(SCC(=O)NCc2ccco2)nnc1-c1ccc(N)cc1,1.1
24,Cc1ccc(C(C(=O)NCc2ccco2)N(CC2CCCO2)C(=O)Cn2nnc3ccccc32)cc1 (stereo unspecified),0.88

row,Structure (SMILES),fluorescence fold increase
1,CCCC(C(=O)NCc1ccco1)N(C(=O)CNS(=O)(=O)c1ccccc1)C1CCCC1 (stereo unspecified),1
2,CC(=O)Cc1nsc(NC(=O)c2ccc(COc3ccc(C)cc3)o2)n1,1.06
3,Cc1ccc2oc(=O)c3cnn(CC(=O)N4CCN(c5ccccn5)CC4)c3c2c1,1.1
4,CCCOC(=O)CC1C(=O)NCCN1Cc1ccc(F)cc1 (stereo unspecified),1.06
5,COc1ccc(-c2nn3c(-c4ccccc4)nnc3s2)cc1OC,1.69
6,COc1ccc(CCNS(=O)(=O)c2ccc(F)cc2)cc1OC,1.09
7,COC(=O)C1=C(C)N(C)C(C)=C(C(=O)OC)C1c1cccc(Br)c1,1.12
8,C1=C(CCNc2ncnc3c2cnn3-c2ccccc2)CCCC1,1.05
9,Cc1ccc(C(=O)COc2cccc(NC(=O)c3ccco3)c2)cc1,1.18
10,CCC(=O)Nc1nc(OC)cc(OC)n1,1.16
11,COc1ccc(-n2ncc3c(N4CCc5ccccc54)ncnc32)cc1,3.76 (active)
12,COc1ccc2c(c1)CCc1c(C(=O)N3CCCC3)noc1-2,1.1
13,O=C(NCc1cn2ccsc2n1)Nc1ccc(Cl)cc1,1.11
14,CCOc1ccccc1C1C(C(=O)OC)=CN(C)C=C1C(=O)OC,4.81 (active)
15,COC(=O)c1ccccc1NC(=O)c1ccccc1NS(C)(=O)=O,1.13
16,Cn1c(-c2ccco2)nc2cc3ccccc3cc21,4.72 (active)
17,Cc1ccc2c(c1)N(CCCC(=O)NCc1cccnc1)C(=O)CO2,1.1
18,CCOC(=O)c1ccc(CS(=O)c2ccc(Cl)cc2)o1 (stereo unspecified),1.02
19,Cc1cccc2cc(C#N)c(N3CCCC3)nc12,1.58
20,Cc1noc(C)c1COC(=O)Cn1c(C)nc2ccccc21,1.09
21,COc1ccc(S(=O)(=O)Nc2ccc3c(c2)OCO3)cc1Cl,1.03
22,COc1cccc(NC(=O)C(C)Oc2ccccc2)c1 (stereo unspecified),1.11
23,O=C(Nc1ccc(NC(=O)c2cccs2)cn1)c1ccco1,1.08
24,CCCCC(=O)Nc1ccc2c(c1)C(=O)NC2=O,2.11 (active)

row,Structure (SMILES),fluorescence fold increase
1,CCOc1cc(C2C(C(=O)OC)=CN(C3CCCC3)C=C2C(=O)OC)cc(Br)c1O,2.88 (active)
2,CC(=O)Nc1ccc(S(=O)(=O)Nc2ccc(N3CCOCC3)c(F)c2)cc1,1.1
3,COc1ccc(CCN(Cc2cc3cccc(C)c3[nH]c2=O)C(=O)N2CCCC2)cc1OC,1.08
4,Cc1cc(NC(=O)c2cc(-c3cccs3)on2)nn1Cc1ccc(Cl)cc1,2.04 (active)
5,CCOC(=O)CSc1nnc(NC(=O)c2cccc(S(=O)(=O)N3CCCC3)c2)s1,1.07
6,c1ccc(-n2ncc3c2ncn2c(CSc4nc5ccccc5s4)nnc32)cc1,1.81
7,COc1ccc(C(=O)OCC(=O)c2ccc(C)c(S(=O)(=O)N3CCOCC3)c2)cc1OC,1
8,O=C(NCc1ccc(Cl)cc1)c1cc2c(nc3sccn32)s1,2.6 (active)
9,Cc1ccc2c(c1)c1ncn(CCC3=CCCCC3)c(=O)c1n2C,2.08 (active)
10,CC(C)Oc1ccc(C(=O)Nc2cc(=O)n(C)c(=O)n2C)cc1,1.01
11,COc1ccc(OC)c(CN2C(=O)CCC2(C)C(=O)NC2CCCCCC2)c1 (stereo unspecified),1.09
12,CCOc1ccccc1N(CC(=O)Nc1ccccc1C(=O)OC)S(C)(=O)=O,1.11
13,Cc1ccc2c(CSc3nncs3)cc(=O)oc2c1,1.02
14,C/C(=C\c1ccco1)C1Nc2cccc3cccc(c23)N1,1.19
15,COc1ccc(CNC2CCCCC2)cc1,1.1
16,CC1=Nn2c(nnc2-c2ccccc2)SC1,1
17,c1ccc(COc2nsnc2N2CCOCC2)cc1,1.12
18,Cc1ccc(OCc2nc(C#N)c(N3CCCC3)o2)cc1,1.03
19,O=C(Nc1ccc(S(=O)(=O)N2CCCCC2)cc1)c1cnccn1,1.14
20,CCOC(=O)CSc1nccc(N(C)C)c1C#N,1.09
21,CCOC(=O)c1cc2occc2n1CC(=O)NC1CCC(C)CC1 (stereo unspecified),1.03
22,CCN(CC)S(=O)(=O)c1cccc(C(=O)Nc2cc(C)nn2-c2nc(C)cc(C)n2)c1,1.03
23,O=C(CSc1nc(-c2ccco2)cc(C(F)(F)F)n1)N1CCc2ccccc2C1,1.1
24,CCOc1ccc(CCNC(=O)C2CCN(c3ccc(N4CCOCC4)nn3)CC2)cc1OCC,4.91 (active)

row,Structure (SMILES),fluorescence fold increase
1,C=CCc1cccc2cc(C(=O)OCC)c(=O)oc12,1.21
2,CCCOc1ccc(-c2nc(N)n[nH]2)cc1,1.14
3,Cc1cc(O)ccc1-c1cnc2ccccc2n1,1.05
4,O=c1[nH][nH]c(=O)c2cc(N3CCCC3)ccc12,2.65 (active)
5,CC(C)(C)c1nc(NCC2CCCO2)c2nnn(Cc3ccccc3)c2n1 (stereo unspecified),1.16
6,CSc1nnc(-c2ccncc2)n1CCCN1CCCC1=O,0.81
7,c1ccc2cc3[nH]c(CN4CCCCC4)nc3cc2c1,1.35
8,CC(Nc1nc(N2CCCC2)nc2ccccc12)c1ccccc1 (stereo unspecified),2.43 (active)
9,CC(C)C(=O)N1c2ccccc2NC2=C(C(=O)CCC2)C1c1ccc(N(C)C)cc1 (stereo unspecified),1.05
10,N#Cc1c(N)sc2c1CCN(C(=O)OCc1ccccc1)C2,1.12
11,COC(=O)COc1ccc2oc(=O)cc(C)c2c1,2.31 (active)
12,O=C(OC1CCOC1=O)c1ccc(-c2nc3ccccc3s2)s1 (stereo unspecified),5 (active)
13,CCc1ccccc1NC(=O)c1cccs1,1.09
14,CCOc1cccc(=O)c2c(C)n(CC3CCCO3)c(C)c12 (stereo unspecified),1.05
15,COc1c(O)cccc1-c1nnn(CCC(=O)OCC(=O)c2ccccc2)n1,1.07
16,CNC(=O)c1cc2c(ccc3ccccc32)oc1=N,2.32 (active)
17,O=C(NCc1ccccn1)c1cc2ccccc2oc1=O,1.48
18,CCOC(=O)N1CCN(C(=O)CNC(=O)Cc2ccc(Cl)cc2)CC1,1.08
19,Cc1cccc(N(CC(O)CN(C)C)S(=O)(=O)c2ccccc2)c1 (stereo unspecified),1.08
20,CCC1CCCCN1C(=O)Nc1cccc(NC(=O)N2CCCCC2CC)c1 (stereo unspecified),1.13
21,COc1ccc2oc(C)c(NC(C)=O)c2c1,1.06
22,Cc1occc1C(=O)Nc1cccc(Cn2cccn2)c1,1.14
23,Cc1cc(C)c2c(c1)cc(C)c1nnc(SCC(=O)Nc3cc(C)on3)n12,1.09
24,COc1ccc2nc(NC3=NCN(CC4CCCO4)CN3)nc(C)c2c1 (stereo unspecified),1.66
